Among all 360,000 compounds or so, about 620 (0.17%) were called active. Only a selection was taken, and actives are over-represented in it overall. A number with no mark means an inactive call.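 How the source made its calls: active means inhibition above a per-campaign cutoff, the mean of all compounds plus 3 SD (cut at about 60% in these data); inactive means the rest.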

The target of this assay is Nuclear receptor coactivator 3 (Homo sapiens) (UniProt Q9Y6Q9). The assay is described as follows: SRC3 coactivator transcriptional activity inhibitors, primary screen, cell-based, luminescence (AID 588352).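 Further: 0% = DMSO-treated cells and 100% = gossypol-treated cells at 36 µM; higher means less SRC3-driven luciferase light from the GAL4 reporter.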 The following applies: HEK293 GAL4-SRC3 luciferase reporter, at 3.6 µM, active compounds read high. A general note: A reporter such as luciferase makes a cellular process visible.
Nuclear receptor coactivator 3 (Homo sapiens), sequence (Q9Y6Q9 whole entry, looked up, the tested form may be a part): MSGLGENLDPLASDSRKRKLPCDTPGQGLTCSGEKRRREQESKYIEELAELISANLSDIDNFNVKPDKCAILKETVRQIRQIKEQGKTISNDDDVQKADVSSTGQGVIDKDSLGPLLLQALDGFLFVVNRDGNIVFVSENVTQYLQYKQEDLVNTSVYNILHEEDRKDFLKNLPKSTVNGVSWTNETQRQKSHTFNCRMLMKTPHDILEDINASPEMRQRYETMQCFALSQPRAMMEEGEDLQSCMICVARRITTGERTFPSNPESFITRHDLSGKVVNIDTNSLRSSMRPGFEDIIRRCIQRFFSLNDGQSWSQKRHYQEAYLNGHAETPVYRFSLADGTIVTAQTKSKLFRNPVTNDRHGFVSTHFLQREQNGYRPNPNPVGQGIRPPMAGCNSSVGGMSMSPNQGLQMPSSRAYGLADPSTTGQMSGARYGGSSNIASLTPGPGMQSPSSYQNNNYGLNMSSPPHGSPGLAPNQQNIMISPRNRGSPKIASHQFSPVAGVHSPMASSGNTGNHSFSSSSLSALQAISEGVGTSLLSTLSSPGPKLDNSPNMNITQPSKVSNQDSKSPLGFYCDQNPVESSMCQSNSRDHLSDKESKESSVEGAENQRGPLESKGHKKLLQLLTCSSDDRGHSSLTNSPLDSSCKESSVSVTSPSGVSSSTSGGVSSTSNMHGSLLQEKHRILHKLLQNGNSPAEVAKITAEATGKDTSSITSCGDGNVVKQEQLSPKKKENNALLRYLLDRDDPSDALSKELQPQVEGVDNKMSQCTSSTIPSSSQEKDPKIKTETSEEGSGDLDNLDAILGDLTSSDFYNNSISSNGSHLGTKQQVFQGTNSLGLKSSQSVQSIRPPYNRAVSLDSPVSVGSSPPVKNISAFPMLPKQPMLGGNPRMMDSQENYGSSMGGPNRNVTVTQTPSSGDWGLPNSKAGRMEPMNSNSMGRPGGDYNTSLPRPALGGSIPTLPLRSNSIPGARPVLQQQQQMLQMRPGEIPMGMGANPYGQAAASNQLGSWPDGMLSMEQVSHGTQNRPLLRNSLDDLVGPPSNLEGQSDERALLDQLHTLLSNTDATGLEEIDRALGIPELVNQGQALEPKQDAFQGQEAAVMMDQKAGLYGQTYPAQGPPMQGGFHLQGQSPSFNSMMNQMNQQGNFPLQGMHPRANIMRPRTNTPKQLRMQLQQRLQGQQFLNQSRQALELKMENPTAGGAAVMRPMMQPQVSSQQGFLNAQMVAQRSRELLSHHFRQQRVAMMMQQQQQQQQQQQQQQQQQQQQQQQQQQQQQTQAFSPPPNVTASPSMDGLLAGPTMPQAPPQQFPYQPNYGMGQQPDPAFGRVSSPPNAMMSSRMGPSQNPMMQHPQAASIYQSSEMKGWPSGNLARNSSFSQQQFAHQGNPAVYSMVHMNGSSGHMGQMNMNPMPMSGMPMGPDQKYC
Usually inhibition stands for the change of the read-out against control, counted positive when it falls. Turning to `CC12CCC(O)CC1CCC1C2CCC2(C)C(C(=O)CC(O)C(F)(F)F)CCC12` (stereo not given), the inhibition is 15.9%. The same measure for `CCC(C)(O)C(=O)OC1C(=O)OC2CC3C(C)=CC(=O)C(O)C3(C)C3C4(O)OCC23C1C(C)C4O` (stereo not given): 93.7% (active). Regarding `Cn1c(O)c(C=Nc2ccc3c(c2)CCC3)c(=O)n(C)c1=O`, the inhibition is -9.05%.

As to `C[C@]12CC[C@H](O)C[C@H]1CC[C@@H]1C2CC[C@]2(C)[C@@H](C3=CC(=O)OC3)[C@@H](O)C[C@]12O` (stereo not given in full), the inhibition was 63.5% (active).

As for `C=CC12CN(C)[C@@H]3C4CO[C@H](C[C@H]41)[C@]1(C(=O)Nc4ccccc41)[C@@H]32` (stereo not given in full), the inhibition is 4.33%.

Take `CN(C)CCN(CC1CCCN(Cc2ccccc2F)C1)C(=O)Cc1ccc(F)c(F)c1` (stereo not given): the inhibition was 3.08%. On to `Cc1cccc(OP(=O)(Oc2cccc(C)c2)OC(c2ccccc2)C(F)(F)F)c1` (stereo not given), for which the inhibition is -1.86%. The same measure for `COc1ccccc1CN1CCN(C(=O)Cc2ccccc2)CC1`: 2.02%; for `CCOC(=O)C1CN(C)CCC1=O` (stereo not given): 21.1%. With `Cn1c(C(=O)N2CCC(C(=O)N3CCC4(CC3)OCCO4)CC2)cc2sccc21`, the inhibition was 6.98%. The figure for `CN(C)P(=S)(Nc1ccccc1)C(Cl)(Cl)Cl` (stereo not given) is 6.36%.

In the case of `c1ccc2sc(N3CCNCC3)nc2c1`, the inhibition is -3.09%. Consider `COC1C(O)C(C)OC(OC2CCC3(C=O)C(CCC4C3CCC3(C)C(C5=CC(=O)OC5)CCC43O)C2)C1O` (stereo not given), for which the inhibition was 90.5% (active).

Consider `O=C(Cn1c(=O)n(CC2CS2)c2ccccc21)N1CCCCC1` (stereo not given), for which the inhibition is -25.5%. Regarding `CCCCCCCCCCCCn1ccc(=N)cc1`, the inhibition was 76.9% (active). With `C[N+]1(C)CCOC(O)(c2ccc(-c3ccc(C4(O)C[N+](C)(C)CCO4)cc3)cc2)C1` (stereo not given), the inhibition is 20.3%. Turning to `Cc1ccc(P(=S)(c2ccc(C)o2)N2CCOCC2)o1`, the inhibition was 6.64%. Turning to `CC(c1ccccc1)(c1ccccc1)c1ccncc1`, the inhibition is 16.2%. As for `NC(=O)Cn1cc(C(=O)c2ccccc2F)c2ccccc21`, the inhibition was 10.3%. For `Fc1cccc(F)c1CN1CCN(Cc2c(F)cccc2F)CC1`, the inhibition is 28.2%. Regarding `COC(=O)C1=C(c2ccc(-c3ccccc3)c(F)c2)C[C@@H]2CC[C@H]1N2C(=O)NCc1ccc(F)cc1`, the inhibition is 9.01%. Turning to `CCOc1ccc(-c2cc(C)[n+](CCN(CC)CC)c(-c3ccc(OCC)cc3)c2)cc1`, the inhibition is 78% (active). The same measure for `CNC(=S)N/N=C1\C2CN3CCN(C2)CC1(c1ccccc1)C3`: 8.65%; for `CC(=O)OC1C2(CC3N4C(=O)C5(CO)SSC4(CC31O)C(=O)N5C)OC(C)C(C)(C)C2=O` (stereo not given): 67.7% (active); for `CC1CCCN1CCC(C(N)=O)(c1ccccc1)c1ccccc1` (stereo not given): -21.2%.

Take `COP(=O)(OC)C(NC(=O)c1ccc(C)cc1)C(Cl)(Cl)Cl` (stereo not given): the inhibition was -4%. For `COc1cccc(OC)c1C(=O)NC(=S)N1C[C@H]2C[C@H](C1)c1cccc(=O)n1C2`, the inhibition was 19.2%.

Turning to `OC(Cn1c2ccccc2c2ccccc21)C[n+]1ccccc1` (stereo not given), the inhibition is -8.77%. For the compound `COC(=O)[C@@H]1C(OC(=O)c2ccccc2)CC2CCC1N2C` (stereo not given in full), the inhibition was 14.1%. As for `COc1ccc2[nH]c3c(c2c1)CCN[C@H]3C`, the inhibition was 7.99%.

Source of the values: PubChem BioAssay AID588352 (The Scripps Research Institute Molecular Screening Center, 2011).
